Source: the supplement of paper PMC12494721
Structures can show the parent of a compound that is named as a salt.

Legend:
Conditions in all cases: incubation time: 27 h, anaerobic, 37 °C;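 for the amine columns active = adjusted P below 0.05 in both replicates with a change the same way and a mean fold change under 0.8 or over 1.25; inactive = the rest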
[1] = test system: Clostridium sporogenes DSM 1664; assay: growth (OD595) fold change vs plate DMSO controls (fold change (ratio)); higher = more growth
Summary of the method: (§1)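 The reported measure is growth: the fold change against the median of DMSO controls on the plate. Absorbance at 595 nm from anaerobic 96-well mGAM cultures grown for 27 h at 37 °C was blank-subtracted, corrected for background with 20 µM compound solutions in water, and converted to OD with a calibration factor of 5. Fold changes above 1.5 appear as NA, and values are the mean of 2 biological replicates.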

Escherichia coli IAI1 [2] = assay: as above
Summary of the method: as §1

[3] = test system: Klebsiella aerogenes DSM 30053; assay: as above
Summary of the method: as §1

[4] = test system: Ruminococcus gnavus DSM 108212; assay: as above
Summary of the method: as §1

[5] = test system: Klebsiella aerogenes DSM 30053; assay: fold change of Histamine concentration vs plate DMSO controls (fold change (ratio)); higher = more amine produced, active = hit call of the paper (significant change in both replicates, either direction)
Summary of the method: (§2)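 Extracts of whole anaerobic mGAM cultures were analysed for amines by LC–triple-quadrupole MS with dynamic MRM and external calibration curves, with drift corrected within batch. Four gut strains were grown at 37 °C for 27 h in 80 µL wells with compounds at 20 µM final, sweeteners at 50 µM final. Each value expresses fold change over plate DMSO controls. The average of 2 biological replicates is shown.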

[6] = test system: Clostridium sporogenes DSM 1664; assay: fold change of Tryptamine concentration vs plate DMSO controls (fold change (ratio)); higher = more amine produced, active = hit call of the paper (significant change in both replicates, either direction)
Summary of the method: as §2

[7] = test system: Ruminococcus gnavus DSM 108212; assay: as above
Summary of the method: as §2

Escherichia coli IAI1 [8] = assay: fold change of Putrescine concentration vs plate DMSO controls (fold change (ratio)); higher = more amine produced, active = hit call of the paper (significant change in both replicates, either direction)
Summary of the method: as §2

[9] = test system: Klebsiella aerogenes DSM 30053; assay: as above
Summary of the method: as §2

Escherichia coli IAI1 [10] = assay: fold change of Cadaverine concentration vs plate DMSO controls (fold change (ratio)); higher = more amine produced, active = hit call of the paper (significant change in both replicates, either direction)
Summary of the method: as §2

[11] = test system: Klebsiella aerogenes DSM 30053; assay: as above
Summary of the method: as §2

[12] = test system: Ruminococcus gnavus DSM 108212; assay: fold change of 2-Phenylethylamine concentration vs plate DMSO controls (fold change (ratio)); higher = more amine produced, active = hit call of the paper (significant change in both replicates, either direction)
Summary of the method: as §2

Row | SMILES | growth [1] | growth (Escherichia coli IAI1 [2]) | growth [3] | growth [4] | fold change of Histamine concentration [5] | fold change of Tryptamine concentration [6] | fold change of Tryptamine concentration [7] | fold change of Putrescine concentration (Escherichia coli IAI1 [8]) | fold change of Putrescine concentration [9] | fold change of Cadaverine concentration (Escherichia coli IAI1 [10]) | fold change of Cadaverine concentration [11] | fold change of 2-Phenylethylamine concentration [12]
1 | CNCC[C@@H](Oc1ccccc1C)c1ccccc1 [Tomoxetine hydrochloride] (20 µM) | 1.11 | 1.01 | 0.98 | 1.1 | 0.978 (inactive) | 1.1 (inactive) | 1 (inactive) | 0.969 (inactive) | 0.968 (inactive) | 0.989 (inactive) | 1 (inactive) | 1.05 (inactive)
2 | Oc1ccccc1O [Catechol] (20 µM) | 1.11 | 1.01 | 0.966 | 0.98 | 1 (inactive) | 0.972 (inactive) | 0.979 (inactive) | 1.02 (inactive) | 1.01 (inactive) | 1.16 (inactive) | 0.978 (inactive) | 0.971 (inactive)
3 | CCC1(C)CC(=O)NC1=O (centres undefined) [Ethosuximide] (20 µM) | 0.953 | 1 | 1.07 | 0.928 | 0.991 (inactive) | 1.07 (inactive) | 0.992 (inactive) | 1 (inactive) | 0.995 (inactive) | 0.995 (inactive) | 1.03 (inactive) | 1.02 (inactive)
4 | OCCN(CCO)c1nc(N2CCCCC2)c2nc(N(CCO)CCO)nc(N3CCCCC3)c2n1 [Dipyridamole] (20 µM) | 0.986 | 1.03 | 0.521 | 0.969 | 0.47 (inactive) | 0.971 (inactive) | 1 (inactive) | 1.03 (inactive) | 0.51 (inactive) | 1 (inactive) | 0.5 (inactive) | 0.994 (inactive)
5 | CCOC(=O)[C@@](C)(N)Cc1ccc(O)c(O)c1 [Methyldopate hydrochloride] (20 µM) | 0.926 | 1.05 | 1.03 | 1.14 | 0.963 (inactive) | 1.04 (inactive) | 1.09 (inactive) | 1.22 (inactive) | 0.975 (inactive) | 0.898 (inactive) | 1.02 (inactive) | 1.07 (inactive)
6 | Cc1ccc(C(=O)c2cc(O)c(O)c([N+](=O)[O-])c2)cc1 [Tolcapone] (20 µM) | 1.11 | 0.961 | 0.997 | 1.19 | 1.01 (inactive) | 0.908 (inactive) | 0.983 (inactive) | 1.33 (inactive) | 0.998 (inactive) | 0.981 (inactive) | 1 (inactive) | 0.971 (inactive)
7 | Nc1ccc(S(=O)(=O)c2ccc(N)cc2)cc1 [Dapsone] (20 µM) | 1.06 | 1.02 | 0.979 | 1.2 | 0.967 (inactive) | 1.03 (inactive) | 0.982 (inactive) | 1.04 (inactive) | 0.981 (inactive) | 1.02 (inactive) | 1 (inactive) | 1.04 (inactive)
8 | Cc1cc2nc3c(=O)[nH]c(=O)nc-3n(C[C@H](O)[C@H](O)[C@H](O)CO)c2cc1C [Riboflavine] (20 µM) | 1.09 | 0.982 | 0.997 | 0.982 | 0.984 (inactive) | 1 (inactive) | 1.08 (inactive) | 0.989 (inactive) | 0.964 (inactive) | 1.01 (inactive) | 0.994 (inactive) | 1.15 (inactive)
9 | C#C[C@]1(O)CC[C@H]2[C@@H]3[C@H](C)CC4=C(CCC(=O)C4)[C@H]3CC[C@@]21C [Tibolone] (20 µM) | 1.01 | 0.989 | 1.04 | 0.931 | 1.03 (inactive) | 1.05 (inactive) | 1.04 (inactive) | 1.03 (inactive) | 1.02 (inactive) | 0.994 (inactive) | 1.01 (inactive) | 1.02 (inactive)
10 | COc1ccc(/C=C/C(=O)Nc2ccccc2C(=O)O)cc1OC [Tranilast] (20 µM) | 1.04 | 1.07 | 1.19 | 1.08 | 0.89 (inactive) | 0.993 (inactive) | 1.01 (inactive) | 0.977 (inactive) | 0.994 (inactive) | 0.995 (inactive) | 1.02 (inactive) | 0.981 (inactive)
11 | CC[C@H]1OC(=O)C[C@@H](O)[C@H](C)[C@@H](O[C@@H]2O[C@H](C)[C@@H](O[C@H]3C[C@@](C)(O)[C@@H](O)[C@H](C)O3)[C@H](N(C)C)[C@H]2O)[C@@H](CC=O)C[C@@H](C)C(=O)/C=C/C(C)=C/[C@@H]1CO[C@@H]1O[C@H](C)[C@@H](O)[C@@H](OC)[C@H]1OC [Tylosin] (20 µM) | 0 | 0.953 | 0.966 | 0.0976 | 0.792 (inactive) | 0.0522 (active) | 0.0892 (active) | 0.849 (inactive) | 1.05 (inactive) | 0.984 (inactive) | 1.02 (inactive) | 0.105 (active)
12 | CC(COc1ccccc1)NC(C)C(O)c1ccc(O)cc1 (centres undefined) [Isoxsuprine hydrochloride] (20 µM) | 1.07 | 1 | 1 | 1.01 | 0.819 (inactive) | 1.05 (inactive) | 0.977 (inactive) | 1.05 (inactive) | 1 (inactive) | 0.927 (inactive) | 1.03 (inactive) | 0.966 (inactive)
